The whole screen tested about 5,500 compounds, of which about 2,000 (36%) were called active. Not shown: some 18% with an inconclusive outcome. No stated cut-off is given here; in the data, active means normalized growth mostly below about 0.91 (no sharp cut-off); inconclusive means no clear call, values can overlap the other calls; inactive means mostly above about 0.92. This is one part of the list.
Assay: chemical genetic growth profiling, strain panel (AID 1159580);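 further: tested at 20 µM; growth read once vehicle control cultures reached saturation at 30 °C; 1 = growth at the plate median or of vehicle wells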
Conditions: growth OD

Measured: normalized growth

O=C(O)CCC(=O)OC[C@@H](NC(=O)C(Cl)Cl)[C@H](O)c1ccc([N+](=O)[O-])cc1
inactive: S. cerevisiae deletion strains, locus YJR043C, strain POL32, stronger effect = lower value 0.977 | S. cerevisiae deletion strains, locus YJR066W, strain TOR1, stronger effect = lower value 0.981 | S. cerevisiae deletion strains, locus YKL009W, strain mrt4, stronger effect = lower value 1 | S. cerevisiae deletion strains, locus YKL068W, stronger effect = lower value 0.962 | S. cerevisiae deletion strains, locus YKL085W, strain MDH1 (second series), stronger effect = lower value 0.99 | S. cerevisiae deletion strains, locus YKL085W, strain MDH1, stronger effect = lower value 0.99 | S. cerevisiae deletion strains, locus YKL160W, strain elf1, stronger effect = lower value 0.98 | S. cerevisiae deletion strains, locus YKL190W, strain CNB1, stronger effect = lower value 0.993 | S. cerevisiae deletion strains, locus YKR001C, strain vps1, stronger effect = lower value 0.967 | S. cerevisiae deletion strains, locus YKR026C, strain gcn3, stronger effect = lower value 0.984 | S. cerevisiae deletion strains, locus YKR091W, strain srl3, stronger effect = lower value 0.971 | S. cerevisiae deletion strains, locus YLL001W, strain dnm1, stronger effect = lower value 0.937 | S. cerevisiae deletion strains, locus YLL026W, stronger effect = lower value 0.974 | S. cerevisiae deletion strains, locus YLL041C, strain sdh2, stronger effect = lower value 0.993 | S. cerevisiae deletion strains, locus YLR027C, strain aat2, stronger effect = lower value 0.99 | S. cerevisiae deletion strains, locus YLR039C, strain RIC1, stronger effect = lower value 0.964 | S. cerevisiae deletion strains, locus YLR058C, strain SHM2, stronger effect = lower value 0.976 | S. cerevisiae deletion strains, locus YLR102C, strain apc9, stronger effect = lower value 0.977 | S. cerevisiae deletion strains, locus YLR113W, strain HOG1, stronger effect = lower value 0.973 | S. cerevisiae deletion strains, locus YLR221C, strain rsa3, stronger effect = lower value 0.918 | S. cerevisiae deletion strains, locus YLR258W, strain gsy2, stronger effect = lower value 0.984 | S. cerevisiae deletion strains, locus YLR262C, strain YPT6 (second series), stronger effect = lower value 0.966 | S. cerevisiae deletion strains, locus YLR262C, strain YPT6, stronger effect = lower value 0.866 | S. cerevisiae deletion strains, locus YLR268W, strain sec22, stronger effect = lower value 0.974 | S. cerevisiae deletion strains, locus YLR320W, strain mms22, stronger effect = lower value 0.944 | S. cerevisiae deletion strains, locus YLR330W, strain CHS5, stronger effect = lower value 0.985 | S. cerevisiae deletion strains, locus YLR342W, strain FKS1 (second series), stronger effect = lower value 1.01 | S. cerevisiae deletion strains, locus YLR342W, strain FKS1, stronger effect = lower value 0.986 | S. cerevisiae deletion strains, locus YLR357W, strain rsc2, stronger effect = lower value 1 | S. cerevisiae deletion strains, locus YLR370C, strain arc18, stronger effect = lower value 0.944 | S. cerevisiae deletion strains, locus YLR371W, strain rom2, stronger effect = lower value 0.979 | S. cerevisiae deletion strains, locus YLR384C, strain iki3, stronger effect = lower value 0.987 | S. cerevisiae deletion strains, locus YLR418C, strain cdc73, stronger effect = lower value 0.974 | S. cerevisiae deletion strains, locus YML016C, strain PPZ1, stronger effect = lower value 0.979 | S. cerevisiae deletion strains, locus YML032C, strain rad52, stronger effect = lower value 0.968 | S. cerevisiae deletion strains, locus YML120C, strain ndi1, stronger effect = lower value 0.936 | S. cerevisiae deletion strains, locus YML124C, strain tub3, stronger effect = lower value 0.994 | S. cerevisiae deletion strains, locus YMR058W, strain fet3, stronger effect = lower value 0.983 | S. cerevisiae deletion strains, locus YMR078C, strain ctf18, stronger effect = lower value 0.978 | S. cerevisiae deletion strains, locus YMR125W, strain sto1, stronger effect = lower value 0.962 | S. cerevisiae deletion strains, locus YMR129W, stronger effect = lower value 0.988 | S. cerevisiae deletion strains, locus YMR205C, strain PFK2, stronger effect = lower value 1.01 | S. cerevisiae deletion strains, locus YMR223W, strain ubp8, stronger effect = lower value 0.997 | S. cerevisiae deletion strains, locus YMR231W, strain pep5, stronger effect = lower value 0.996 | S. cerevisiae deletion strains, locus YMR263W, strain SAP30, stronger effect = lower value 1.01 | S. cerevisiae deletion strains, locus YMR307W, strain GAS1, stronger effect = lower value 1.05 | S. cerevisiae deletion strains, locus YNL067W, strain RPL9B, stronger effect = lower value 1.03 | S. cerevisiae deletion strains, locus YNL071W, strain lat1, stronger effect = lower value 0.989 | S. cerevisiae deletion strains, locus YNL153C, strain GIM3, stronger effect = lower value 1.02 | S. cerevisiae deletion strains, locus YNL183C, strain NPR1, stronger effect = lower value 0.93 | S. cerevisiae deletion strains, locus YNL209W, strain ssb2, stronger effect = lower value 0.971 | S. cerevisiae deletion strains, locus YNL233W, strain BNI4, stronger effect = lower value 1.02 | S. cerevisiae deletion strains, locus YNL248C, strain rpa49, stronger effect = lower value 1.02 | S. cerevisiae deletion strains, locus YNL271C, strain bni1, stronger effect = lower value 0.97 | S. cerevisiae deletion strains, locus YNL298W, strain CLA4, stronger effect = lower value 0.983 | S. cerevisiae deletion strains, locus YNL307C, strain MCK1, stronger effect = lower value 0.99 | S. cerevisiae deletion strains, locus YNL322C, strain KRE1 (second series), stronger effect = lower value 0.962 | S. cerevisiae deletion strains, locus YNR049C, strain mso1, stronger effect = lower value 0.972 | S. cerevisiae deletion strains, locus YNR052C, strain pop2, stronger effect = lower value 0.989 | S. cerevisiae deletion strains, locus YOL006C, strain TOP1, stronger effect = lower value 1.15 | S. cerevisiae deletion strains, locus YOL012C, strain htz1 0.661 | S. cerevisiae deletion strains, locus YOL147C, strain pex11, stronger effect = lower value 0.988 | S. cerevisiae deletion strains, locus YOR001W, strain rrp6, stronger effect = lower value 1.04 | S. cerevisiae deletion strains, locus YOR061W, strain CKA2, stronger effect = lower value 0.967 | S. cerevisiae deletion strains, locus YOR069W, strain VPS5, stronger effect = lower value 0.967 | S. cerevisiae deletion strains, locus YOR070C, strain gyp1, stronger effect = lower value 0.999 | S. cerevisiae deletion strains, locus YOR080W, strain dia2, stronger effect = lower value 0.98 | S. cerevisiae deletion strains, locus YOR083W, strain WHI5, stronger effect = lower value 0.978 | S. cerevisiae deletion strains, locus YOR106W, strain vam3, stronger effect = lower value 0.998 | S. cerevisiae deletion strains, locus YOR136W, strain idh2, stronger effect = lower value 0.984 | S. cerevisiae deletion strains, locus YOR144C, strain elg1, stronger effect = lower value 0.988 | S. cerevisiae deletion strains, locus YOR184W, strain ser1, stronger effect = lower value 0.987 | S. cerevisiae deletion strains, locus YOR231W, strain MKK1, stronger effect = lower value 0.971 | S. cerevisiae deletion strains, locus YOR265W, strain rbl2, stronger effect = lower value 0.976 | S. cerevisiae deletion strains, locus YOR270C, strain vph1, stronger effect = lower value 0.987 | S. cerevisiae deletion strains, locus YOR290C, strain snf2, stronger effect = lower value 0.928 | S. cerevisiae deletion strains, locus YOR316C, strain cot1, stronger effect = lower value 0.97 | S. cerevisiae deletion strains, locus YPL051W, strain arl3, stronger effect = lower value 0.998 | S. cerevisiae deletion strains, locus YPL078C, strain atp4, stronger effect = lower value 0.988 | S. cerevisiae deletion strains, locus YPL106C, strain sse1, stronger effect = lower value 0.944 | S. cerevisiae deletion strains, locus YPL240C, strain hsp82, stronger effect = lower value 0.995 | S. cerevisiae deletion strains, locus YPL256C, strain CLN2, stronger effect = lower value 0.981 | S. cerevisiae deletion strains, locus YPR119W, strain clb2, stronger effect = lower value 0.982 | S. cerevisiae deletion strains, locus YPR141C, strain kar3, stronger effect = lower value 0.975 | S. cerevisiae deletion strains, locus YPR163C, strain tif3, stronger effect = lower value 0.983 | S. cerevisiae deletion strains, locus YPR167C, strain met16, stronger effect = lower value 0.991 | S. cerevisiae deletion strains, strain wtn01, stronger effect = lower value 1 | S. cerevisiae strains, strain wild type, stronger effect = lower value 0.984
